# Compound activity as filed in PubChem BioAssay.
# ADAM17 inh: inhibits human ADAM17; P78536; recombinant ADAM17, EDANS/DABCYL FRET peptide cleavage; inhibition, % at 6.95 µM; actives 0.83% (n = 370,000);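 active = inhibition above the mean of compounds lying between control limits plus 3 SD, set per campaign, cut at about 8.5% in these data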;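 also: 0% = DMSO-only wells as the low control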
# Target sequence (P78536 215-824 limits assumed): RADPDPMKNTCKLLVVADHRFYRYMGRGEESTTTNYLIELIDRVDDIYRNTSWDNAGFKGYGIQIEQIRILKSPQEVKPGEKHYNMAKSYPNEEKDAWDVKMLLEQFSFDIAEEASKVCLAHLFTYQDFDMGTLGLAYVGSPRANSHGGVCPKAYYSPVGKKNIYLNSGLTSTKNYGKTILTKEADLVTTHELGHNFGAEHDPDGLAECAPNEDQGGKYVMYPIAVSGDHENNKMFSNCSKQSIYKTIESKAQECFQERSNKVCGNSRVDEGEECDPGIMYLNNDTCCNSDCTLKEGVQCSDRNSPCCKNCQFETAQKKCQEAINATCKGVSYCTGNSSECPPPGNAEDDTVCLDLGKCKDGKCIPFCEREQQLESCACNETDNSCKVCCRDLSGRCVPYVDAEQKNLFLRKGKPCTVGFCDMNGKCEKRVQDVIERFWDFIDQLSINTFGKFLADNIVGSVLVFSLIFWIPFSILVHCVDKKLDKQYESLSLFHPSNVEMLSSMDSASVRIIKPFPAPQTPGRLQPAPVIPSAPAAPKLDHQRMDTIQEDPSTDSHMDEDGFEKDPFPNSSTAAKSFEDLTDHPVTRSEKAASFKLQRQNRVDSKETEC
# ADAM10 inh: ADAM10 inhibition, QFRET primary screen. actives 0.62% (n = 370,000). inhibition, % at 7 µM. recombinant ADAM10, EDANS/DABCYL FRET peptide cleavage, 3 h;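 active = inhibition above a per-campaign cutoff equal to the mean of compounds falling between control-based bounds plus 3 SD, cut at about 20% in these data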;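 also: 0% = DMSO wells while the 100% control is not disclosed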
# Ecoli rRNA inh: inhibits bacterial ribosomal RNA function over humanized ribosomes | E. coli WT GFP vs humanized-ribosome RFP mutants, fluorescence, 24 h; active compounds read low; DMSO median 0, no signal -100 | GFP signal change (wild-type ribosome), % (concentration not given with the values) | actives 1.6% (n = 350,000);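 active = significant combined selectivity score with lowered wild-type GFP, culture density cut under 30%, mutant RFP and density less affected; inactive = any of these conditions unmet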
# FGF22 binding: shifts melting point of recombinant human FGF22 | activity (Tm shift, normalised), % at 9.99 µM | Q9HCT0 | recombinant FGF22 thermal shift, SYPRO orange fluorescence; percent of sucrose octasulfate shift, DMSO zero | actives 1.5% (n = 340,000);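 active = mean Tm shift, scaled 0 neutral to 100 positive control, at about 1.3% or above, every replicate too, limit read from the data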
# KLK7 zymogen act: activates the human kallikrein-7 zymogen. actives 0.9% (n = 370,000). purified proKLK7, EDANS-DABCYL substrate fluorescence; 100% is mature enzyme control, 0% vehicle. P49862. activation, % at 7 µM. AID 652039;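 active = activation above the mean of all tested compounds plus 3 SD, computed per campaign excluding outliers beyond control limits, cut at about 13% in these data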
# Numbers without * were called inactive; · = no result given. Only some compounds are listed: those with a hit (about 3.8% of all), similar ones and a draw of the others.
SMILES,ADAM17 inh,ADAM10 inh,Ecoli rRNA inh,FGF22 binding,KLK7 zymogen act
CSc1nc2ccc(NS(=O)(=O)c3ccc(CNC(C)=O)cc3)cc2s1,-5,-12,1,0,-1
C#CCN(C[C@@H]1[C@@H](OC(=O)Nc2cccs2)[C@@H](OC(=O)Nc2cccs2)Cn2c(=O)ccc(=O)n21)S(=O)(=O)c1ccc(C)cc1,10*,18,-5,0,-1
Cc1nn2c(NCCCn3ccnc3)cc(C(C)C)nc2c1-c1ccccc1,-16,-51,-45*,0,-7
COc1ccc2c3c(n(C)c2c1)[C@@H](CO)N(Cc1cccnc1)CC31CCN(C(=O)c2cccnc2)CC1,·,·,7,0,·
COC(=O)c1ccc(C)cc1,2,16,-4,0,0
C(=N\N1CCN(Cc2cccc3ccccc23)CC1)/c1cccnc1,0,-2,-30*,0,0
CN(CC1CCOCC1)C(=O)c1ccc2nc(Cc3cccc(Cl)c3)oc2c1,-8,-7,-6,0,0
O=C(CSc1nc(C2CCCCC2)nc2ccccc12)N1CCCC1,-2,-4,-18*,0,0
COc1ccc(-c2csc(NC(=O)CC(NC(C)=O)c3ccccc3)n2)cc1OC (centres undefined),1,-3,-28*,0,0
N#Cc1c(=O)c2nc(NCCCO)ncc2n2c(=O)c3ccccc3[nH]c12,0,-5,-2,1,-6
COc1cc(NC(=O)c2ccnc(N)c2)cc(C(=O)Nc2cccc(C(F)(F)F)c2)c1,0,2,-7,0,0
CC(C)c1cccc(C(C)C)c1NC(=S)Nc1cccc(Cl)c1,2,-7,-26*,0,-1
COc1ccc(NC(=S)N(Cc2ccccn2)Cc2ccccc2Cl)cc1,-2,12,2,0,0
CC(=O)Nc1nc2ccccc2n1Cc1ccccc1Cl,-8,5,-23*,0,-1
C[C@@H]1CCCCO[C@@H](CN(C)C(=O)Nc2ccccc2)[C@H](C)CN([C@H](C)CO)C(=O)c2cc(NS(=O)(=O)c3ccc(Cl)cc3)ccc2O1,·,·,3,3.6*,·
CN(C)C(=O)c1ccc(-c2ccc(C3[C@@H]4CN(C(=O)C5CCOCC5)C[C@H]3N4)cc2)cc1 (some centres undefined),·,·,11,·,·
COc1cc(C(C)=O)ccc1OCc1cn(CC(=O)c2ccc(O)cc2)nn1,1,0,1,0,0
COc1ccc(N2CCN(c3ccc(N4C(=O)COCC4=O)cc3[N+](=O)[O-])CC2)cc1,-1,0,·,·,0
COc1ccc2c3c(n(C)c2c1)[C@H](CO)N(CC1CCOCC1)CC31CN(C(C)=O)C1,·,·,10,·,·
CCOC(=O)c1c(N)sc(C(O)(C(F)(F)F)C(F)(F)F)c1-c1ccc(OC)cc1OC,-1,13,-27*,0,-1
N#CC(CO)(Cc1ccc(OC(F)F)cc1)c1nc2ccccc2[nH]1 (centres undefined),-1,-2,-21*,0,0
CN1CCN(C(=O)c2cccn(Cc3cccc(Cl)c3)c2=O)CC1,-6,-3,10,0,0
CC(Nc1nc(-c2ccc(Cl)cc2)cs1)c1nc2cc(Cl)c(N3CCCCC3)cc2n1CCOCCO (centres undefined),7,22*,1,0,0
COc1ccccc1-c1nc(SCC(=O)Nc2ccccc2)n[nH]1,2,-6,-8,0,0
FC(F)(F)c1cccc(NC(=S)Nc2cccc(NC(=S)Nc3cccc(C(F)(F)F)c3)n2)c1,1,4,-46*,0,0
SMILES,ADAM17 inh,ADAM10 inh,Ecoli rRNA inh,FGF22 binding,KLK7 zymogen act
O=C(/C=C/c1ccccc1Cl)NCCc1ccccc1,·,·,-26*,0,·
COc1ccc(CN(C)S(=O)(=O)c2nnc(NC(=O)c3cccc(OC)c3)s2)cc1,-1,8,-9,0,0
C[C@@H]1CN([C@@H](C)CO)C(=O)c2cc(C#Cc3ccccc3)cnc2O[C@@H]1CN(C)C(=O)c1ccccc1F,·,·,2,0,·
CCC(=O)Nc1ccc2c(c1)C(=O)N(C)C[C@@H](OC)[C@H](C)CN(C(=O)Cc1ccccn1)[C@H](C)CO2,·,·,3,0,·
CCc1ccccc1-n1c(SCC(=O)N2CCCC2)nc2[nH]ncc2c1=O,0,2,15,44*,-1
COc1ccc(S(=O)(=O)N2CCC3(CC2)CN(C(=O)CN(C)C)[C@@H](CO)c2c3c3ccc(OC)cc3n2C)cc1,·,·,0,0,·
O=C(O)/C=C/C(=O)Nc1ccc(Cl)cc1C(=O)c1ccccc1,-2,-3,-23*,0,0
c1ccc(-c2nc3cccnc3nc2-c2ccccc2)cc1,-10,-27,-24*,0,1
COCC(=O)Nc1ccc2c(c1)C(=O)N(C)C[C@@H](OC)[C@H](C)CN(C(=O)c1ccccc1F)[C@@H](C)CO2,·,·,0,0,·
CCCC#Cc1cnc2c(c1)C(=O)N([C@H](C)CO)C[C@H](C)[C@@H](CN(C)Cc1ccncc1)O2,·,·,3,0,·
COc1ccc(C(=O)NCCc2ccccn2)cc1S(=O)(=O)Nc1ccc(Br)cc1,-2,2,-20*,0,0
Cn1nnnc1SCC(=O)Nc1ncc(C(F)(F)F)cc1Cl,-3,-5,5,43*,0
Cc1ccc(SCc2c(C(=O)N/N=C/c3ccc(C)o3)nnn2-c2nonc2N)cc1,4,-2,-28,0,0
OCCN(Cc1ccccc1)Cc1ncccc1O,-1,-2,15,43*,0
Cc1ccc(Cn2cc(/C=N/NC(=O)Cc3nnc(NC(=O)c4ccc(C)cc4)s3)c3ccccc32)cc1,-3,-9,7,43*,0
CCC(C)NS(=O)(=O)c1ccc(NC(=O)C2CCCO2)cc1 (centres undefined),0,10,5,43*,0
COc1ccc(S(=O)(=O)N2c3ccc(F)cc3CCC2C)cc1 (centres undefined),2,8,-28*,0,0
Cc1ccc(CSCC(=O)NCc2ccc3c(c2)OCO3)cc1,0,-4,-23*,0,0
O=C1OC[C@@H]2CCCN2C(=O)[C@@H](CC(=O)N(CCO)Cc2ccccc2)C/C=C\C[C@@H]1Cc1ccc(F)cc1,-3,4,-9,44*,0
C[C@@H]1CN([C@H](C)CO)C(=O)c2cc(NC(=O)CCCN(C)C)ccc2O[C@H]1CN(C)C(=O)Nc1ccccc1,·,·,3,0,·
